Common to all, as to assay: DAPPL (digital affinity profiling via proximity ligation, sequencing); 10 mM Tris-HCl pH 7.5, 50 mM NaCl, 1 mM DTT, 4% glycerol, room temperature, 30 min; GST-TFs on glutathione beads, 16-mer random dsDNA library, 0.1% formaldehyde crosslink after washing; high values mean tight binding
Experiment [1] concerns the target T1, FEV (Homo sapiens, UniProt Q99581 1-238).
T1 sequence: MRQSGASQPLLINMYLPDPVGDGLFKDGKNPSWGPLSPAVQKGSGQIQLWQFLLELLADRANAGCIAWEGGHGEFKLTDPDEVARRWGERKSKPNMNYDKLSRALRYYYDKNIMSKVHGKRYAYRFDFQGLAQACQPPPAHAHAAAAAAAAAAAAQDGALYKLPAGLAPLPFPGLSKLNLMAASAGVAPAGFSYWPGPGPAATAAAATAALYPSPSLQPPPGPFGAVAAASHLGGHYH
The settings on record: protein: recombinant; tags: N-terminal GST; dsDNA, one strand shown. Put shortly:
(§1)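 Each value of binding signal is a hexamer's read frequency for a factor divided by the same hexamer's frequency in the tag-only sample. Barcoded, bead-captured GST fusions of human transcription factors made in yeast were pooled with that sample and incubated with 200 nmole of a random double-stranded 16-mer DNA library in Tris/NaCl/DTT/glycerol buffer at room temperature for 30 min. Washing, 0.1% formaldehyde crosslinking, proximity ligation, PCR and Illumina NextSeq500 sequencing followed.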

Experiment [2] deals with ETV5 (Homo sapiens, UniProt P41161 1-510). The settings on record: protein: recombinant; tags: N-terminal GST; dsDNA, one strand shown. Put shortly:
as §1

In experiment [3] the target is HSF1 (Homo sapiens, UniProt Q00613 1-529). The note with it: protein: recombinant; tags: N-terminal GST; chain copies: 3; dsDNA, one strand shown. In short, it runs like this: as §1
Chain of HSF1 (Q00613 whole entry): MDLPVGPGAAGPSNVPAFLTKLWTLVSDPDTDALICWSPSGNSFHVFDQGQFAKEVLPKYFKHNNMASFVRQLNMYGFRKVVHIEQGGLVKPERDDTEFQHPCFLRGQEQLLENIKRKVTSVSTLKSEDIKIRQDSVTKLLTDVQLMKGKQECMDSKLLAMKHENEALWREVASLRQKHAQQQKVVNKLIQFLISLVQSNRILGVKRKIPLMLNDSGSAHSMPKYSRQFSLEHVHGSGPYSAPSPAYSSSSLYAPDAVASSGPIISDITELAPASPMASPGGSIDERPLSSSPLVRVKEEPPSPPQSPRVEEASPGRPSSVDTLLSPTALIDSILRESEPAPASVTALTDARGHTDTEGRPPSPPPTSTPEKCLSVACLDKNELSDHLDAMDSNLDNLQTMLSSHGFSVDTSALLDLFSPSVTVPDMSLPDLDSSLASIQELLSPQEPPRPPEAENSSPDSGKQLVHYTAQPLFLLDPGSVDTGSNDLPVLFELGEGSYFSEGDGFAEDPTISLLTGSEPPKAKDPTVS
The target of experiment [4] is T2, SPIC (Homo sapiens, UniProt Q8N5J4 1-248).
T2 sequence: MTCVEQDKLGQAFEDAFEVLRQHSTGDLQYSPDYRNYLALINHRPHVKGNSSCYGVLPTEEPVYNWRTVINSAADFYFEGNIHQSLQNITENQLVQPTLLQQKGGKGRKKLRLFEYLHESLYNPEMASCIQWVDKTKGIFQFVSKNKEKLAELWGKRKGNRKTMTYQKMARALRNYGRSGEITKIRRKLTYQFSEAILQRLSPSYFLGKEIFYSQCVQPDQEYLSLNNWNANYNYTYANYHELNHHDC
The settings on record: protein: recombinant; tags: N-terminal GST; dsDNA, one strand shown. Put shortly: as §1

Experiment [5] concerns the target ELF4 (Homo sapiens, UniProt Q99607 1-663). The note with it: protein: recombinant; tags: N-terminal GST; dsDNA, one strand shown. Put shortly:
as §1

Experiment [6] concerns the target T3, ELK4 (Homo sapiens, UniProt P28324-2 1-405).
T3 sequence: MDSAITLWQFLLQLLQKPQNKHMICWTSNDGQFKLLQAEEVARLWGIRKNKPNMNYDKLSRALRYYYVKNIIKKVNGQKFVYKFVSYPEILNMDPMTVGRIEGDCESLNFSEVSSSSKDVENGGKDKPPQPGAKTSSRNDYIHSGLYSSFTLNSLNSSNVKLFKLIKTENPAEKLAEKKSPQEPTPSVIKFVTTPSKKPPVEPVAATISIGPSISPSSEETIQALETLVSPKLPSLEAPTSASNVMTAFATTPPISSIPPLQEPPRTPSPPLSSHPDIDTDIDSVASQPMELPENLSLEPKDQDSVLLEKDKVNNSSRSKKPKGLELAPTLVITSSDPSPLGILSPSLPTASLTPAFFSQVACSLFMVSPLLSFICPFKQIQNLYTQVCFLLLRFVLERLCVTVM
The settings on record: protein: recombinant; tags: N-terminal GST; dsDNA, one strand shown. In short, it runs like this: as §1

Experiment [7] deals with T4, ETV2 (Homo sapiens, UniProt O00321 1-342).
T4 sequence: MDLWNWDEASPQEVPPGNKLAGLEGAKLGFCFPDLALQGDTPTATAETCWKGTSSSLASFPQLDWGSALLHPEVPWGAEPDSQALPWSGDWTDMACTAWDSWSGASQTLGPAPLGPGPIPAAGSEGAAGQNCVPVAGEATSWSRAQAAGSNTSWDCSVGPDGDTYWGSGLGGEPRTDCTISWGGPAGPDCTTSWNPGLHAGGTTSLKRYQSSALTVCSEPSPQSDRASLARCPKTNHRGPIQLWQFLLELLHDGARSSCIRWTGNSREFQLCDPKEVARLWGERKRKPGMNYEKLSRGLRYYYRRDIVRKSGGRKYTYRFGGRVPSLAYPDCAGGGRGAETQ
The note with it: protein: recombinant; tags: N-terminal GST; dsDNA, one strand shown. Put shortly:
as §1

For experiment [8], the target named is T5, ELF3 (Homo sapiens, UniProt P78545 1-371).
T5 sequence: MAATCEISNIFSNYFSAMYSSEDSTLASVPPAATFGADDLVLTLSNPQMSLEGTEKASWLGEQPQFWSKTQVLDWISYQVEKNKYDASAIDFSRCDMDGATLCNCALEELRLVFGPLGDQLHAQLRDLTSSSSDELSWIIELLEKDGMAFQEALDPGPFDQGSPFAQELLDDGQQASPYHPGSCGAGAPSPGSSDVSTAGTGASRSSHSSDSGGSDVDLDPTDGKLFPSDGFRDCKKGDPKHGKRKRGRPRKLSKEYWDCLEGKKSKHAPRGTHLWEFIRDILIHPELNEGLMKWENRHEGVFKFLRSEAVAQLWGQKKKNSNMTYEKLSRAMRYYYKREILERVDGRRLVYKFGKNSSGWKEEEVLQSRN
The note with it: protein: recombinant; tags: N-terminal GST; dsDNA, one strand shown. In short, it runs like this:
as §1

The target in experiment [9] is CRX (Homo sapiens, UniProt O43186 1-299). The note with it: protein: recombinant; tags: N-terminal GST; dsDNA, one strand shown. Put shortly:
as §1

For experiment [10], the target named is ETV1 (Homo sapiens, UniProt P50549 1-477). The note with it: protein: recombinant; tags: N-terminal GST; dsDNA, one strand shown. Put shortly:
as §1

For experiment [11], the target named is T6, ERF (Homo sapiens, UniProt P50548 1-548).
T6 sequence: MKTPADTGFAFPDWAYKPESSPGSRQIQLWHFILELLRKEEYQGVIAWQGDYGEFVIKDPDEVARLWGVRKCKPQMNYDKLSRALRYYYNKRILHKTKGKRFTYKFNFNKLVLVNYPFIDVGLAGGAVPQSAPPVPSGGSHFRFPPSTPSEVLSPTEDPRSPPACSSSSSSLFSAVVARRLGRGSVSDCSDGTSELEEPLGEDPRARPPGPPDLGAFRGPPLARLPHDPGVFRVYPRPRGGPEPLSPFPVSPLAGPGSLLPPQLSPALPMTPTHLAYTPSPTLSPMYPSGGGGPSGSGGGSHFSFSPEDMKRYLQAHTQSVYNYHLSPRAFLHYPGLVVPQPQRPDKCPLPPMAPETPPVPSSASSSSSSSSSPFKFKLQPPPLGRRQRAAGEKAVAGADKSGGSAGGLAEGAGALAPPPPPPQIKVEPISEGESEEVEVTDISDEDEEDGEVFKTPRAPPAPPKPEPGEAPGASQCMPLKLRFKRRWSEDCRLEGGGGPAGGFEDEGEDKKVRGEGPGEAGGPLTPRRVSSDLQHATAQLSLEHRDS
The note with it: protein: recombinant; tags: N-terminal GST; dsDNA, one strand shown. Put shortly: as §1

For experiment [12], the target named is T7, ETV3L (Homo sapiens, UniProt Q6ZN32 1-361).
T7 sequence: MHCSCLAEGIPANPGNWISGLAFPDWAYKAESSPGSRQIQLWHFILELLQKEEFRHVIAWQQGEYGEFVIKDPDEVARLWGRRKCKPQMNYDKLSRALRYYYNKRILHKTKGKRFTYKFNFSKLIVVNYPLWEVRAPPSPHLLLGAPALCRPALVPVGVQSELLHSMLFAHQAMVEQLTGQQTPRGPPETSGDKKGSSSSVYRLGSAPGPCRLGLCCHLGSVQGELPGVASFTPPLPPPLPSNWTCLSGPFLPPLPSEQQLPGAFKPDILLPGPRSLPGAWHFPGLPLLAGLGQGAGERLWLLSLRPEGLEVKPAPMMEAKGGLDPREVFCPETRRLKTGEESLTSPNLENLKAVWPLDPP
The settings on record: protein: recombinant; tags: N-terminal GST; dsDNA, one strand shown. In short, it runs like this: as §1

Experiment [13] addresses T8, ETS2 (Homo sapiens, UniProt P15036 1-469).
T8 sequence: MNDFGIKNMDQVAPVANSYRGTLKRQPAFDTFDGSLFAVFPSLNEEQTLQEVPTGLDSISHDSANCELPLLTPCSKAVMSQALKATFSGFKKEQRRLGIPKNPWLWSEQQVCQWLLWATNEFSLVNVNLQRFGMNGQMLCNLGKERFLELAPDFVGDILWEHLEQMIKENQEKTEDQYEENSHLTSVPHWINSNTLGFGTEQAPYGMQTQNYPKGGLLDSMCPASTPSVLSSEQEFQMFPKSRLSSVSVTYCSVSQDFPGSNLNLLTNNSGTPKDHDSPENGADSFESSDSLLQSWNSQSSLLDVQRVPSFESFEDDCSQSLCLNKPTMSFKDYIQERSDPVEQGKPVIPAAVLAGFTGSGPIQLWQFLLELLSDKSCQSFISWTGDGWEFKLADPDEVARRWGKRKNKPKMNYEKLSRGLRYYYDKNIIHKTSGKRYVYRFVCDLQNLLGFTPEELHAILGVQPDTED
The settings on record: protein: recombinant; tags: N-terminal GST; dsDNA, one strand shown. Put shortly:
as §1

Experiment [14] concerns the target T9, SPDEF (Homo sapiens, UniProt O95238 1-335).
T9 sequence: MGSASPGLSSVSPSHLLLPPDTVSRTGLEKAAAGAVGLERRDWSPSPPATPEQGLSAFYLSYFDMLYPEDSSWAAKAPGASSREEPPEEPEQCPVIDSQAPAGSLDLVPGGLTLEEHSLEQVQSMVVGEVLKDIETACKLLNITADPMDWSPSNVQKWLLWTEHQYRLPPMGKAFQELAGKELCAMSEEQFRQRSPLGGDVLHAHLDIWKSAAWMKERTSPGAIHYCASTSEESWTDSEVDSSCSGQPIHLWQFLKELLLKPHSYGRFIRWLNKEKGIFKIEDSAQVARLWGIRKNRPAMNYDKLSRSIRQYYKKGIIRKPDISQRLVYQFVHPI
The note with it: protein: recombinant; tags: N-terminal GST; dsDNA, one strand shown. Put shortly: as §1

Experiment [15] concerns the target T10, ETV7 (Homo sapiens, UniProt Q9Y603 1-341).
T10 sequence: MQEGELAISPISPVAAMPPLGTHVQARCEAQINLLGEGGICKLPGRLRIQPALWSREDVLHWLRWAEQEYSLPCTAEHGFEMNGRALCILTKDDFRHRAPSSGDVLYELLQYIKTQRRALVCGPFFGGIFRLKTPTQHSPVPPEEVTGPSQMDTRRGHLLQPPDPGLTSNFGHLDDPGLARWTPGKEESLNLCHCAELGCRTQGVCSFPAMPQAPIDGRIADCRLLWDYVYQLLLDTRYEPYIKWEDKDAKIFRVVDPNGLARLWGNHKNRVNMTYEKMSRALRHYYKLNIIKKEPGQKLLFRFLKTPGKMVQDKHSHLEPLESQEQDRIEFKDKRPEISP
The settings on record: protein: recombinant; tags: N-terminal GST; dsDNA, one strand shown. In short, it runs like this: as §1

Experiment [16] addresses T11, ELF5 (Homo sapiens, UniProt Q9UKW6-2 1-255).
T11 sequence: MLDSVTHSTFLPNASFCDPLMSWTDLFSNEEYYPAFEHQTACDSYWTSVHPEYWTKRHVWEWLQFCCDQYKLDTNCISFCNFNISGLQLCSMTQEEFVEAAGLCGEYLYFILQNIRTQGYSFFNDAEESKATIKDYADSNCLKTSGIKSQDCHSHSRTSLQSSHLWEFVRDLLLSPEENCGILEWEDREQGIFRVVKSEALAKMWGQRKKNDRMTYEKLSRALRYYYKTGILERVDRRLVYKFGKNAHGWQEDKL
The note with it: protein: recombinant; tags: N-terminal GST; dsDNA, one strand shown. Put shortly:
as §1

Experiment [17] concerns the target T12, ETV3 (Homo sapiens, UniProt P41162-2 1-143).
T12 sequence: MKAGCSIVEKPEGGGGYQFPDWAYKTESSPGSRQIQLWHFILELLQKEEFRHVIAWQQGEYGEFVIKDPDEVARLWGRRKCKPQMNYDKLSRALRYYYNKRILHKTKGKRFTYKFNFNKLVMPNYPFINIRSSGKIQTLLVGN
The settings on record: protein: recombinant; tags: N-terminal GST; dsDNA, one strand shown. Put shortly:
as §1

Experiment [18] addresses ETV6 (Homo sapiens, UniProt P41212 1-452). The settings on record: protein: recombinant; tags: N-terminal GST; dsDNA, one strand shown. In short, it runs like this: as §1

Chain of ELF4 (Q99607 whole entry): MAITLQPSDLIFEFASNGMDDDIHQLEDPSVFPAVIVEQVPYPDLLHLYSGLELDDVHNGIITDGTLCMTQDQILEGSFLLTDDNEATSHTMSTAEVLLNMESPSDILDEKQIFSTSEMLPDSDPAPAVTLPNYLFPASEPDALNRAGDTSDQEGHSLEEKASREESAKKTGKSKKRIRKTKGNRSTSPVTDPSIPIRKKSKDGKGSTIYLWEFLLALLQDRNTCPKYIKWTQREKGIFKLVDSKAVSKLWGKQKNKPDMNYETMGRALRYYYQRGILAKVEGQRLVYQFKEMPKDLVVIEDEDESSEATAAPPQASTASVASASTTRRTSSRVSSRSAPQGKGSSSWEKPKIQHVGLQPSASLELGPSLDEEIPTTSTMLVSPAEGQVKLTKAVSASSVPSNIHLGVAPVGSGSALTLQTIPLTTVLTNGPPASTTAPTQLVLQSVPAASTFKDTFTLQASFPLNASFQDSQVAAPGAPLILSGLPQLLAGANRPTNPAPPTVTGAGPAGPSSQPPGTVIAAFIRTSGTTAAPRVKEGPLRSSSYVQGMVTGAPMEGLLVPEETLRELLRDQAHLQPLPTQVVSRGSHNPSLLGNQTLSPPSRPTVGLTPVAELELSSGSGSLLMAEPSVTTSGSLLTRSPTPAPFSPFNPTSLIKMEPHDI
Chain of ETV5 (P41161 whole entry): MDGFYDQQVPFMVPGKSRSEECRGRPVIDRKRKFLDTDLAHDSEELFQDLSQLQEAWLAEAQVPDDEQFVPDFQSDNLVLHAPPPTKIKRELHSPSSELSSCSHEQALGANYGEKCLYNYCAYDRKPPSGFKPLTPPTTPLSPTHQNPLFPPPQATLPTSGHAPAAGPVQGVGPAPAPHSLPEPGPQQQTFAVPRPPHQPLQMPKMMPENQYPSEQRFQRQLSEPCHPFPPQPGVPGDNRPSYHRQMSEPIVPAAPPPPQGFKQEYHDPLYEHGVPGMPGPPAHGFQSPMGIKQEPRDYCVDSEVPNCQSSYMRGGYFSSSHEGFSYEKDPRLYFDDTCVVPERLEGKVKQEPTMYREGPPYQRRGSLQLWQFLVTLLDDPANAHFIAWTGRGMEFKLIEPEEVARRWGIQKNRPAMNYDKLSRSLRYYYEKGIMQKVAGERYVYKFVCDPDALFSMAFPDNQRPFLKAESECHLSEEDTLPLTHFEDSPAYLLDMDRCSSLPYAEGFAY
Chain of CRX (O43186 whole entry): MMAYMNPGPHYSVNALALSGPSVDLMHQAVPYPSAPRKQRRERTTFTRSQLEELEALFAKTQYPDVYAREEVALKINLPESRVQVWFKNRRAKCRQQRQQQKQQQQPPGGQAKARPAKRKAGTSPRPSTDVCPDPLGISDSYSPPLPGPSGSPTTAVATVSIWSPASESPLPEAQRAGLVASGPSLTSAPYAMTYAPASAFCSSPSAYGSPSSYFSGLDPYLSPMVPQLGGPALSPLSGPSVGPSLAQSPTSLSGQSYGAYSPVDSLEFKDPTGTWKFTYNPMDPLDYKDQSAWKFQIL
Chain of ETV6 (P41212 whole entry): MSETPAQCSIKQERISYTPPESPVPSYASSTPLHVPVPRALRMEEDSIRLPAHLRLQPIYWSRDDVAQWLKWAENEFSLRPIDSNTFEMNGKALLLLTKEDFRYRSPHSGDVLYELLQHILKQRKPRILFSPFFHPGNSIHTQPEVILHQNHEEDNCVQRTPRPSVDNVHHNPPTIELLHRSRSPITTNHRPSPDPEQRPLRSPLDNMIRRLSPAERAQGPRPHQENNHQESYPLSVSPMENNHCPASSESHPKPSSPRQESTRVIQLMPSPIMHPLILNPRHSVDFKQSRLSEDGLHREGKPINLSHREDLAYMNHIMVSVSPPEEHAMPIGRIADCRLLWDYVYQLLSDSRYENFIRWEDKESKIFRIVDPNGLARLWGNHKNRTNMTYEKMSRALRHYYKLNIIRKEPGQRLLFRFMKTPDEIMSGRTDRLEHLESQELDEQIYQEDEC
Chain of ETV1 (P50549 whole entry): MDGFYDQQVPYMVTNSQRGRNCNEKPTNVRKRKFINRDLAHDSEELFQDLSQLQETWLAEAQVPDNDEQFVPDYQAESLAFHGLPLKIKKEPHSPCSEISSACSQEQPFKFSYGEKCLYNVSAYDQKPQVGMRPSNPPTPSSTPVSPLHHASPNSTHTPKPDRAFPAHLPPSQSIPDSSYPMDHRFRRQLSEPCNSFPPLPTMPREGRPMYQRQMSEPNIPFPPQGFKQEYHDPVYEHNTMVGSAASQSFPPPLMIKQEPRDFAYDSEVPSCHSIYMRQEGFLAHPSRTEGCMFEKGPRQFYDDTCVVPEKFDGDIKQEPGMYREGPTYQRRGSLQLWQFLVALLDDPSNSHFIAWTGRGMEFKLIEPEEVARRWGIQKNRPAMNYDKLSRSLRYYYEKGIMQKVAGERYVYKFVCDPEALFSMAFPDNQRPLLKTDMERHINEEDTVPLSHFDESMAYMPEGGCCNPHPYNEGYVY

TAAATG: the binding signal in experiment [1] was 1.18 fold enrichment (6-mer frequency, TF over GST control); in experiment [2] it was 1.38 fold enrichment (6-mer frequency, TF over GST control); in [3], 1.37 fold enrichment (6-mer frequency, TF over GST control); in experiment [4] it was 1.46 fold enrichment (6-mer frequency, TF over GST control); in [5], 1.25 fold enrichment (6-mer frequency, TF over GST control); in experiment [6] it was 1.39 fold enrichment (6-mer frequency, TF over GST control). The binding signal in [7] is 1.31 fold enrichment (6-mer frequency, TF over GST control); in experiment [8], 1.34 fold enrichment (6-mer frequency, TF over GST control); in experiment [9] it was 1.69 fold enrichment (6-mer frequency, TF over GST control); in experiment [10] it was 1.37 fold enrichment (6-mer frequency, TF over GST control); in [11] it was 1.24 fold enrichment (6-mer frequency, TF over GST control); in experiment [12], 1.39 fold enrichment (6-mer frequency, TF over GST control). In addition, the binding signal in experiment [13] is 1.38 fold enrichment (6-mer frequency, TF over GST control); in [14] it was 1.35 fold enrichment (6-mer frequency, TF over GST control); in experiment [15], 1.31 fold enrichment (6-mer frequency, TF over GST control); in experiment [16], 1.16 fold enrichment (6-mer frequency, TF over GST control); in experiment [17] it was 1.31 fold enrichment (6-mer frequency, TF over GST control); in [18] it was 1.31 fold enrichment (6-mer frequency, TF over GST control).
